Assay outcomes from PubChem.
C diff growth: C. difficile growth inhibitors, primary screen, HTS. Clostridium difficile clinical isolate growth, OD600, 24 h; hits give low values. growth activity, negative = inhibition, % at 16 µg/mL (by protocol). 86,000 tested, 0.25% active. AID 1259249, 2017;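 active = mean growth activity at or below -80% and every replicate also at or below -80%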;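 also: 0% = DMSO wells and -100% = levofloxacin 16 µg/mL wells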
Numbers without * were called inactive; ! = repeats disagree. The sample as a whole holds a higher share of hits than the screen did.

SMILES | C diff growth
COc1ccc2c3c([nH]c2c1)[C@@H](CO)N(C(=O)Nc1ccc(F)cc1)CC31CN(S(=O)(=O)c2cccc(F)c2)C1 | -3.2
C[C@H](CO)N1C[C@H](C)[C@H](CN(C)C(=O)c2ccncc2)Oc2ncc(C#C[C@@H](C)O)cc2C1=O | -1.7
C[C@@H]1CN([C@@H](C)CO)C(=O)c2cc(N(C)C)ccc2O[C@@H](C)CCCCO[C@H]1CN(C)C | -1.6
CCNC(=O)C[C@@H]1CC[C@@H]2[C@H](COC[C@H](O)CN2C(=O)Nc2cccc(OC)c2)O1 | 2.4
C[C@H](CO)N1C[C@H](C)[C@H](CN(C)S(=O)(=O)c2ccc(-c3ccccc3)cc2)OCc2cn(nn2)CCCC1=O | 3.1
OC[C@@H]1Nc2ccc(-c3ccccc3)cc2[C@@H]2[C@H]1CCN2Cc1ccccc1F | -7.4
CCNC(=O)C[C@H]1CC[C@@H]2[C@H](COC[C@H](O)CN2C(=O)Nc2ccc(C(F)(F)F)cc2)O1 | -88.4*
C/C=C/c1ccc([C@H]2[C@@H](CO)N(CC3CCOCC3)C23CN(S(=O)(=O)CC)C3)cc1 | -2.1
C[C@@H]1CN([C@@H](C)CO)S(=O)(=O)c2ccc(/C=C/c3ccccc3)cc2O[C@@H]1CN(C)C(=O)NC1CCCC1 | -5.3
COc1ccc2c3c([nH]c2c1)[C@H](CO)N(C(=O)C1CCCC1)CC31CCN(S(C)(=O)=O)CC1 | -0.6
COc1ccc(-c2ccc3c(c2)[C@@H]2[C@@H](CCN2Cc2ccccc2F)[C@H](CO)N3)cc1 | 18.0
Cc1noc(C)c1NC(=O)N[C@@H]1CC[C@H](CC(=O)N2CCN(C)CC2)O[C@@H]1CO | -3.6
C[C@@H]1CN([C@@H](C)CO)C(=O)c2cc(NC(=O)CCC(F)(F)F)ccc2O[C@H]1CN(C)C(=O)Nc1ccc(C(F)(F)F)cc1 | -0.5
OC[C@H]1Nc2ccc(-c3ccccc3)cc2[C@@H]2[C@H]1CCN2Cc1ccccc1F | -101.0*
COc1ccc(C#Cc2ccc3c(c2)[C@@H]2[C@@H](CCN2Cc2nccs2)[C@@H](CO)N3)cc1 | -1.5
Cc1noc(C)c1NC(=O)N(C)C[C@@H]1OCCCC[C@H](C)Oc2ccc(NC(=O)Nc3ccc4c(c3)OCO4)cc2C(=O)N([C@H](C)CO)C[C@@H]1C | -4.3
NC(=O)[C@@H]1[C@H]2C(=O)O[C@H](c3ccccc3)[C@H](c3ccccc3)N2[C@H](c2ccc(O)cc2)[C@@]12C(=O)Nc1ccccc12 | 2.8
CCNC(=O)C[C@H]1CC[C@H]2[C@@H](COC[C@@H](O)CN2C(=O)Nc2ccc(C(F)(F)F)cc2)O1 | -101.6*!
CN1c2ccc(Br)cc2[C@@H]2[C@@H](CCN2C(=O)Nc2ccc(F)cc2)[C@@H]1CO | 15.3
CN(C[C@@H]1N[C@H](CO)[C@H]1c1ccc(C2=CCCC2)cc1)C(=O)c1cccc(F)c1 | 8.1
COc1cc(CN2CC3(CN(S(=O)(=O)c4cccs4)C3)c3c(n(C)c4cc(OC)ccc34)[C@@H]2CO)cc(OC)c1 | -87.4*
CN1c2ccc(Br)cc2[C@H]2[C@H](CCN2C(=O)Nc2cccc(F)c2)[C@H]1CO | 30.8
CCC(=O)NC[C@H]1N[C@H](CO)[C@@H]1c1ccc(C2=CCCC2)cc1 | -4.2
O=C(C[C@@H]1CC[C@H]2[C@@H](COC[C@@H](O)CN2C(=O)Nc2ccc(C(F)(F)F)cc2)O1)NCCc1ccncc1 | -14.9
CN1c2ccc(Br)cc2[C@@H]2[C@@H](CCN2C(=O)Nc2ccc(F)cc2)[C@H]1CO | -98.3*
SMILES | C diff growth
C[C@@H]1CN([C@H](C)CO)S(=O)(=O)c2ccc(C3=CCCCC3)cc2O[C@H]1CN(C)Cc1cncnc1 | -3.2
O=C(c1ccccc1)N1CC[C@@H]2[C@@H](CO)Nc3ccc(C#Cc4ccccc4F)cc3[C@@H]21 | 90.8
CCCN1[C@@H]2Cn3c(ccc(-c4ccccc4OC)c3=O)[C@H]1[C@@H](C(=O)N1CCOCC1)[C@@H]2CO | -1.8
COc1ccc2c3c([nH]c2c1)[C@H](CO)N(C(=O)Nc1ccc(F)cc1)CC31CN(S(=O)(=O)c2ccccc2)C1 | -1.9
O=C(NC1CCC1)[C@H]1[C@H](CO)[C@H]2Cn3c(ccc(C4=CCCC4)c3=O)[C@@H]1N2CC1CC1 | 1.9
O=C(NC[C@@H]1N[C@@H](CO)[C@H]1c1ccc(C2=CCCCC2)cc1)c1cccc(F)c1 | -81.0*
Cc1noc(C)c1NC(=O)N(C)C[C@H]1Oc2ccc(NC(=O)Nc3cccc4ccccc34)cc2CC(=O)N([C@@H](C)CO)C[C@@H]1C | -0.4
COc1ccccc1C#Cc1ccc2c(c1)[C@@H]1[C@@H](CCN1C(=O)c1ccncc1)[C@@H](CO)N2 | -94.6*
CO[C@H]1CN(C)C(=O)c2ccc(NC(=O)c3cc(C)on3)cc2OC[C@H](C)N(C)C[C@@H]1C | -0.7
COc1ccccc1C#Cc1ccc2c(c1)[C@H]1[C@H](CCN1C(=O)c1ccc(F)cc1)[C@@H](CO)N2 | -100.8*
COc1ccc2c3c(n(C)c2c1)[C@H](CO)N(CC1CC1)CC31CN(S(=O)(=O)c2cccs2)C1 | 9.5
O=C(C[C@@H]1CC[C@H]2[C@@H](COC[C@H](O)CN2C(=O)Nc2ccc(C(F)(F)F)cc2)O1)NC1Cc2ccccc2C1 | -8.1
C[C@H]1CN([C@@H](C)CO)C(=O)c2cccc(NC(=O)Nc3ccc(F)cc3)c2O[C@H]1CN(C)CC1CC1 | 1.8
O=C(c1ccc(F)cc1)N1CC[C@H]2[C@H](CO)Nc3ccc(C#Cc4ccccc4F)cc3[C@H]21 | 68.9
CCCN(C)C[C@@H]1Oc2ncc(C#CC3CC3)cc2C(=O)N([C@@H](C)CO)C[C@@H]1C | 7.0
COc1ccccc1CN1CC[C@H]2[C@H](CO)Nc3ccc(-c4cccc(F)c4)cc3[C@H]21 | -1.8
COc1ccc2c3c([nH]c2c1)[C@@H](CO)N(C(=O)Nc1ccc(F)cc1)CC31CN(S(=O)(=O)c2cccs2)C1 | -94.7*
CCCNC(=O)C[C@@H]1C[C@@H]2c3cc(NC(=O)Nc4ccc(OC)cc4)ccc3O[C@@H]2[C@@H](CO)O1 | -4.2
COc1ccccc1C#Cc1ccc2c(c1)[C@H]1[C@H](CCN1C(=O)c1ccccc1)[C@H](CO)N2 | 2.0
CS(=O)(=O)N1[C@H](C(=O)NCC2CC2)[C@@H](CO)[C@@H]2Cn3c(ccc(-c4ccccc4F)c3=O)[C@@H]21 | 0.6
COc1cc(CN2CC3(CCN(S(=O)(=O)c4cccs4)CC3)c3c(n(C)c4cc(OC)ccc34)[C@@H]2CO)cc(OC)c1 | 9.6
COc1ccccc1CN1CC[C@H]2[C@H](CO)Nc3ccc(C#Cc4ccccc4)cc3[C@H]21 | -99.6*
O=C(C[C@@H]1CC[C@@H](NC(=O)Cc2cccnc2)[C@@H](CO)O1)Nc1ccccc1 | -2.6
O=C(c1cnccn1)N1CC2(C1)[C@@H](c1ccccc1)[C@@H](CO)N2C(=O)c1ccccc1 | 6.1
O=C(C[C@H]1CC[C@H]2[C@@H](COC[C@H](O)CN2C(=O)Nc2ccc(C(F)(F)F)cc2)O1)NCCc1ccncc1 | -17.7
C[C@@H]1CCCCO[C@@H](CN(C)C(=O)Nc2cccc3ccccc23)[C@H](C)CN([C@H](C)CO)C(=O)c2cc(NC(=O)c3ccncc3)ccc2O1 | 3.4
COc1ccc(NC(=O)N2CC[C@H]3[C@@H]2c2cc(Br)ccc2N(C)[C@H]3CO)cc1 | -98.5*
CCCNC(=O)[C@@H]1[C@@H](CO)[C@@H]2Cn3c(cccc3=O)[C@@H]2N1Cc1ccccc1Cl | -1.8
COc1ccccc1C#Cc1ccc2c(c1)[C@@H]1[C@@H](CCN1C(=O)c1ccncc1)[C@H](CO)N2 | 12.5
